PubChem BioAssay (Tox21)
Records with an inconclusive call do not appear. Active and inactive are the calls of the source. Unless noted, calls come from the whole dose curve; as a rule, active = well fitted curve in the direction sought with a large enough effect in the repeat runs; inconclusive = weak or mixed curves; inactive = no such curve, though single readings can be large; an effect the other way counts as inactive or inconclusive. Non-standard residues stand in square brackets, D forms with d. Residues, ends and D or L forms follow the SMILES beside them. *: point of attachment. Sta = CC(C)C[C@H](N)[C@@H](O)CC(=O)O; Isovaleryl = CC(C)CC(=O)*

Assays:
[1] = qHTS assay to identify small molecule antagonists of the vitamin D receptor (VDR) signaling pathway - cell viability counter screen (AID 743225); note: % is set by controls: 0 for no effect and ±100 for the full control effect; nearly all actives have a fitted effect of over 50% in size
Outline: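 Read-out: CellTiter-Glo luminescence measured 30 min after reagent addition at room temperature. Cells were VDR-bla HEK 293T exposed 16 h at 37C, 5% CO2, to compound with 3 nM final calcitriol agonist.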

[2] = qHTS assay to identify small molecule agonists of the NFkB signaling pathway - cell viability counter screen (AID 1159515; calls by dose curve; note: series mostly up to about 61 µM; % is set by controls: 0 for no effect and ±100 for the full control effect; nearly all actives have a fitted effect of over 55% in size)
Outline: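 5 hr compound treatment of NFkB-bla ME-180 cells (2,000/well, seeded overnight beforehand), followed by reporter substrate for 1.5 hr. CellTiter-Glo added afterward; luminescence after 30 min RT.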

[3] = qHTS assay to identify small molecule agonists of the endoplasmic reticulum stress response signaling pathway (AID 1159516; active = well fitted activation curve with a large enough effect in the signal ratio in the repeat runs, not every such curve was filed as active; the % refers to the signal ratio; note: % is set by controls: 0 for no effect and ±100 for the full control effect)
Outline: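 Reporter HeLa cells (ESRE-beta-lactamase) underwent 5 hr compound incubation at 37 C and 5% CO2 in quantitative HTS format. Detection followed 2 hr of FRET substrate loading at room temperature.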

[4] = qHTS assay to identify small molecule agonists of the endoplasmic reticulum stress response signaling pathway - cell viability counter screen (AID 1159517; calls by dose curve;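 note: HeLa cells carrying an ER stress response element beta-lactamase reporter; series mostly up to about 61 µM; % is set by controls: 0 for no effect and ±100 for the full control effect; nearly all actives have a fitted effect of over 50% in size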)
Outline: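 HeLa cells carrying an ESRE-driven beta-lactamase reporter receive compound for 5 hr at 37 C. Cell viability is then gauged with CellTiter-Glo by luminescence, 30 min at room temperature.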

[5] = qHTS assay to identify small molecule antagonists of the retinoid-related orphan receptor gamma (ROR-gamma) signaling pathway - cell viability counter screen (AID 1159520); note: % is set by controls: 0 for no effect and ±100 for the full control effect; nearly all actives have a fitted effect of over 50% in size
Outline: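 Cytotoxicity was read from cellular ATP (CellTiter-Glo luminescence) after 16 hr at 37 C with 1 uM doxycycline induction. The inducer was added 2 hr after compound transfer to Tet-on ROR gamma CHO cells.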

[6] = target: Nuclear receptor ROR-gamma (Homo sapiens) (UniProt P51449); test: qHTS assay to identify small molecule antagonists of the retinoid-related orphan receptor gamma (ROR-gamma) signaling pathway (AID 1159521;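 note: CHO cells with doxycycline inducible ROR-gamma driving an RORE luciferase reporter; top concentration of the series differs between compounds; % is set by controls: 0 for no effect and ±100 for the full control effect; nearly all actives have a fitted effect of over 50% in size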)
Outline: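 CHO Tet-on RORγ, RORE-luc reporter. Cpd 2 h pre-incubation, then dox hyclate 1 uM final, 16 h, 37 C/5% CO2. ONE-Glo luminescence; decrease = antagonist.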

[7] = qHTS assay to identify small molecule agonists of the AP-1 signaling pathway - cell viability counter screen (AID 1159525; calls by dose curve; note: nearly all actives have a fitted effect of over 55% in size)
Outline: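 Luminescent ATP readout (Cell Titer Glo, 30 min RT), normalised to DMSO and tetra n-octyl ammonium bromide controls. Cells were ME-180 AP-1-bla in 0.5% dialyzed FBS Opti-MEM, with a 5 h, 37 °C compound exposure.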

[8] = qHTS assay to identify small molecule agonists of the AP-1 signaling pathway (AID 1159526; calls by dose curve; note: % is set by controls: 0 for no effect and ±100 for the full control effect)
[9] = target: Retinoic acid receptor RXR-alpha (Homo sapiens) (UniProt P19793); test: qHTS assay to identify small molecule agonists of the RXR signaling pathway (AID 1159527; calls by dose curve; note: % is set by controls: 0 for no effect and ±100 for the full control effect; nearly all actives have a fitted effect of over 35% in size)
Sequence of Retinoic acid receptor RXR-alpha (Homo sapiens) (P19793 whole entry, looked up): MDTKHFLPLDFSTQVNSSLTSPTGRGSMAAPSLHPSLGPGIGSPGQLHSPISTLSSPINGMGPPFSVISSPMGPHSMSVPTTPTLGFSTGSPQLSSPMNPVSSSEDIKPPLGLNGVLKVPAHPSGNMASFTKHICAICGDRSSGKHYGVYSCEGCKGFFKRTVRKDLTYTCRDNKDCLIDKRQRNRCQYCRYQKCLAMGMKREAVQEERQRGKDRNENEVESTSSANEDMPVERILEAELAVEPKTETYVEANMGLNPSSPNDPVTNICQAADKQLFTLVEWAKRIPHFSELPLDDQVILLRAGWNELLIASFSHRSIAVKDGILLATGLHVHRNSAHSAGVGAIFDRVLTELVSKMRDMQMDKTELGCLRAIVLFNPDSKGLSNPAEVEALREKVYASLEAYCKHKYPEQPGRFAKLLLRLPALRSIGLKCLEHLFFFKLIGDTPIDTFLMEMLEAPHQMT
Outline: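 Read-out: beta-lactamase FRET ratio (405 nm excitation, 460 and 530 nm emission) after 2 hr substrate loading at room temperature. Cells were RXR-alpha-UAS-bla HEK 293T treated with compounds for 16 hr in 2% charcoal-stripped FBS medium.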

[10] = qHTS assay to identify small molecule agonists of the RXR signaling pathway - cell viability counter screen (AID 1159529)
Outline: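 HEK 293T RXRa-bla cells, 2% CS-FBS; 5 h settle; cpd 16 h 37 C, 5% CO2; CellTiter-Glo 30 min RT, luminescence. Tetraoctyl ammonium bromide as positive control.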

[11] = qHTS assay to identify small molecule antagonists of the retinoid acid receptor (RAR) signaling pathway - cell viability counter screen (AID 1159551); note: % is set by controls: 0 for no effect and ±100 for the full control effect; nearly all actives have a fitted effect of over 35% in size
Outline: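 Seed C3RL4 cells; next day add compound, then retinol to 1 uM final; incubate 6 h at 37 C; add CellTiter-Glo; read luminescence after 30 min at RT.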

[12] = qHTS assay to identify small molecule agonists of the retinoic acid receptor (RAR) signaling pathway (AID 1159553); note: % is set by controls: 0 for no effect and ±100 for the full control effect
Outline: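 Activation of retinol signaling was monitored via a RARE luciferase reporter in C3RL4 cells. After 6 hr compound treatment at 37 C, detection reagent was added for 30 min at room temperature before luminescence reading.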

[13] = qHTS assay to identify small molecule antagonists of the estrogen related receptor (ERR) signaling pathway from Tox21 library - cell viability counter screen (AID 1224834); note: % is set by controls: 0 for no effect and ±100 for the full control effect; nearly all actives have a fitted effect of over 30% in size
Outline: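 CellTiter-Fluor fluorescence measured; ERR cells; 17.5 h compound incubation at 37 C; 30 min reagent step.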

[14] = target: Luciferin 4-monooxygenase (Photinus pyralis) (UniProt P08659); test: qHTS assay to identify small molecule inhibitors of firefly luciferase (AID 1224835); note: series mostly up to about 120 µM; % is set by controls: 0 for no effect and ±100 for the full control effect; nearly all actives have a fitted effect of over 25% in size
Sequence of Luciferin 4-monooxygenase (Photinus pyralis) (P08659 whole entry, looked up): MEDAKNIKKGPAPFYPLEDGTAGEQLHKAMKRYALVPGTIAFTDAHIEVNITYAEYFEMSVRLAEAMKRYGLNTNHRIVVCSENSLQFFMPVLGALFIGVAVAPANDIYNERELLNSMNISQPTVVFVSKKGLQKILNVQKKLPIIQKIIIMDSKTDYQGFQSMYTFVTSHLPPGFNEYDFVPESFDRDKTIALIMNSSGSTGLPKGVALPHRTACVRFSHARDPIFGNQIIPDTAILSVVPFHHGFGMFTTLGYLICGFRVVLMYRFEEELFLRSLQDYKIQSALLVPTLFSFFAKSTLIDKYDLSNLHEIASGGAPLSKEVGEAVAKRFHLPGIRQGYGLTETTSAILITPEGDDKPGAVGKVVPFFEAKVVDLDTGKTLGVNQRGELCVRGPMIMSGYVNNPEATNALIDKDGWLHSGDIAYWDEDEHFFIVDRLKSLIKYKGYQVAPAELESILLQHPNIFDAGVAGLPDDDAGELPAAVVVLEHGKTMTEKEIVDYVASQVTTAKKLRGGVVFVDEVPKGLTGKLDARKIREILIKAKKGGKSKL
Outline: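 Inhibition of purified Photinus luciferase is measured by luminescence. Substrate levels (D-luciferin, ATP) sit at their KM values. Each compound is tested in a concentration series.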

[15] = qHTS assay to identify small molecule agonists of the constitutive androstane receptor (CAR) signaling pathway - cell viability counter screen (AID 1224836); note: series mostly up to about 92 µM; % is set by controls: 0 for no effect and ±100 for the full control effect; nearly all actives have a fitted effect of over 45% in size
Outline: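 HepG2-CYP2B6-hCAR, 2500 cells/well, 4 h pre-incubation; cpd 15 conc + PK11195 0.75 uM final; 23 h, 37 C/5% CO2; CellTiter-Fluor, fluorescence.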

[16] = qHTS assay to identify small molecule antagonists of the constitutive androstane receptor (CAR) signaling pathway - cell viability counter screen (AID 1224837); note: series mostly up to about 92 µM; % is set by controls: 0 for no effect and ±100 for the full control effect; nearly all actives have a fitted effect of over 45% in size
Outline: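 Using CellTiter-Fluor, viability is scored in HepG2 cells stably carrying hCAR and a 2.2kb CYP2B6 reporter after 23 hr compound exposure across 15 concentrations, with CITCO present at 50 nM.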

[17] = target: Nuclear receptor subfamily 1 group I member 3 (Homo sapiens) (UniProt Q14994); test: qHTS assay to identify small molecule antagonists of the constitutive androstane receptor (CAR) signaling pathway (AID 1224838);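 note: HepG2 cells stably expressing hCAR with CYP2B6 luciferase reporter stimulated by CITCO; % is set by controls: 0 for no effect and ±100 for the full control effect; nearly all actives have a fitted effect of over 40% in size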
Sequence of Nuclear receptor subfamily 1 group I member 3 (Homo sapiens) (Q14994 whole entry, looked up): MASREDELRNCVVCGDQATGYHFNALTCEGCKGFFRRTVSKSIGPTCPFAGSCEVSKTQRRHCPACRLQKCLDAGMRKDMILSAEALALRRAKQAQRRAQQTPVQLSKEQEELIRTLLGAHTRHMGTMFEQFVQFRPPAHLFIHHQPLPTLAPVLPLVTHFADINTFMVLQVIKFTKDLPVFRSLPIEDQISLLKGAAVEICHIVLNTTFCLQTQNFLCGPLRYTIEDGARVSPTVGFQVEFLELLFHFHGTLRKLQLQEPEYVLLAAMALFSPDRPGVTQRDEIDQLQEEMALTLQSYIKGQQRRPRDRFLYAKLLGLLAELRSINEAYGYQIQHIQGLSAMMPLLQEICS
Outline: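 Reporter luminescence was quantified after 24 h exposure of hCAR/CYP2B6-2.2kb double-stable HepG2 cells to compounds at 15 concentrations in the presence of 50 nM CITCO final.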

[18] = target: Nuclear receptor subfamily 1 group I member 3 (Homo sapiens) (UniProt Q14994); test: qHTS assay to identify small molecule agonists of the constitutive androstane receptor (CAR) signaling pathway (AID 1224839);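 note: HepG2 cells stably carrying human CAR and a CYP2B6 luciferase reporter; series mostly up to about 92 µM; % is set by controls: 0 for no effect and ±100 for the full control effect; nearly all actives have a fitted effect of over 15% in size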
Outline: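 HepG2-CYP2B6-hCAR cells, 2500/well, 4 h pre-incubation; compounds 15 conc.; PK11195 0.75 uM final; 24 h, 37 C/5% CO2; ONE-Glo luciferase read.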

[19] = qHTS assay to identify small molecule antagonists of the estrogen related receptor signaling pathway with the pleiotropic PPARgamma coactivator (PGC) from Tox21 10K library - cell viability counter screen (AID 1224840; active = well fitted cell-killing curve with a large enough effect in the repeat runs, not every such curve was filed as active; note: % is set by controls: 0 for no effect and ±100 for the full control effect; nearly all actives have a fitted effect of over 40% in size)
Outline: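 Here the PGC/ERR cells serve as a cytotoxicity control: they are exposed to compounds for 17.5 hours at 37 C, and live-cell signal is quantified using CellTiter-Fluor fluorescence.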

[20] = qHTS assay to identify small molecule antagonists of the retinoic acid receptor (RAR) signaling pathway (AID 1159552)
Outline: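 Cells of the C3RL4 line were seeded, incubated overnight, then dosed with compounds in DMSO followed immediately by retinol (1 uM final). Six hours later luciferase detection reagent went in; signal was measured after 30 min at RT.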

CCCOc1ccc(C(=O)OCCN(CC)CC)cc1N
inactive: outcome [1] | outcome [2] | Potency [3] | outcome [4] | outcome [5] | outcome [6] | outcome [7] | Potency [8] | Potency [9] | Potency [10] | outcome [11] | Potency [12] | outcome [13] | Potency [14] | outcome [15] | outcome [16] | outcome [17] | Potency [18] | outcome [19]

Cc1ccc(NC(N)=O)cc1
inactive: outcome [1] | outcome [2] | Potency [3] | outcome [4] | outcome [5] | outcome [6] | outcome [7] | Potency [8] | Potency [9] | Potency [10] | outcome [11] | outcome [20] | Potency [12] | Potency [14] | outcome [15] | outcome [16] | outcome [17] | Potency [18] | outcome [19]

Cc1ccc(N)nc1
inactive: outcome [1] | outcome [2] | Potency [3] | outcome [4] | outcome [5] | outcome [6] | outcome [7] | Potency [8] | Potency [9] | Potency [10] | outcome [11] | Potency [12] | outcome [13] | Potency [14] | outcome [15] | outcome [16] | outcome [19]

CCC(=O)OCCOc1ccccc1
inactive: outcome [1] | outcome [2] | Potency [3] | outcome [4] | outcome [5] | outcome [6] | outcome [7] | Potency [8] | Potency [9] | Potency [10] | outcome [11] | outcome [20] | Potency [12] | outcome [13] | Potency [14] | outcome [15] | outcome [16]

COc1cc(S(N)(=O)=O)cc(C(=O)O)c1OC
inactive: outcome [1] | outcome [2] | Potency [3] | outcome [4] | outcome [5] | outcome [6] | outcome [7] | Potency [8] | Potency [9] | Potency [10] | outcome [11] | outcome [20] | Potency [12] | Potency [14] | outcome [15] | outcome [16]

Cc1cc(N)no1
inactive: outcome [1] | outcome [2] | Potency [3] | outcome [4] | outcome [5] | outcome [6] | outcome [7] | Potency [8] | Potency [9] | Potency [10] | outcome [11] | Potency [12] | outcome [13] | Potency [14] | outcome [15] | outcome [16] | Potency [18]

C=CCCCCCCCCCCCCCC
inactive: outcome [1] | outcome [2] | Potency [3] | outcome [4] | activity, negative = cytotoxicity [5] 0.624% [at 19 µM] | activity change, negative = inhibition [6] -3.67% [at 19 µM] | viability change, negative = cytotoxic [7] 0.684% [at 15.8 µM] | activation [8] -3.84% [at 15.8 µM] | activation [9] -0.752% [at 15.8 µM] | activity change, negative = cytotoxicity [10] -3.45% [at 15.8 µM] | activity change, negative = cytotoxicity [11] 0.725% [at 19 µM] | Potency [12] | viability change, negative = cytotoxic [13] 3.18% [at 19 µM] | activity change, negative = inhibition [14] 0.285% [at 23.6 µM] | viability change, negative = cytotoxic [15] 7.15% [at 19 µM] | activity change, negative = cytotoxicity [16] -0.461% [at 19 µM] | activity, negative = inhibition [17] 6.03% [at 19 µM] | activation [18] -0.195% [at 19 µM] | viability change, negative = cytotoxic [19] 2.94% [at 19 µM]

N=C(N)S(=O)O
inactive: outcome [1] | outcome [2] | Potency [3] | outcome [4] | outcome [5] | outcome [6] | outcome [7] | Potency [8] | Potency [9] | Potency [10] | outcome [11] | outcome [20] | Potency [12] | outcome [13] | Potency [14] | outcome [15] | outcome [16]

CC(C)CC(=O)N[C@H](C(=O)N[C@H](C(=O)N[C@@H](CC(C)C)[C@@H](O)CC(=O)N[C@@H](C)C(=O)N[C@@H](CC(C)C)[C@@H](O)CC(=O)O)C(C)C)C(C)C (Isovaleryl-VV[Sta]A[Sta]-OH)
inactive: outcome [1] | outcome [2] | Potency [3] | outcome [4] | outcome [5] | outcome [6] | outcome [7] | Potency [8] | Potency [9] | Potency [10] | outcome [11] | outcome [20] | Potency [12] | Potency [14] | outcome [15] | outcome [16] | outcome [17] | Potency [18] | outcome [19]

CCC(C)SSC(C)CC (stereo unspecified)
inactive: outcome [2] | Potency [3] | outcome [4] | outcome [5] | outcome [6] | outcome [7] | Potency [8] | Potency [9] | Potency [10] | outcome [11] | Potency [12] | outcome [13] | Potency [14] | outcome [15] | outcome [16] | outcome [19]

COC(=O)N/N=C/c1c[n+]([O-])c2ccccc2[n+]1[O-]
inactive: outcome [1] | outcome [2] | Potency [3] | outcome [4] | outcome [5] | outcome [6] | outcome [7] | Potency [8] | Potency [9] | Potency [10] | outcome [11] | outcome [20] | Potency [12] | Potency [14] | outcome [15] | outcome [16] | Potency [18] | outcome [19]

CC1=C(O)C(=O)CO1
inactive: outcome [1] | outcome [2] | Potency [3] | outcome [4] | outcome [5] | outcome [6] | outcome [7] | Potency [8] | Potency [9] | Potency [10] | outcome [11] | outcome [20] | Potency [12] | Potency [14] | outcome [15] | outcome [16] | outcome [17] | Potency [18] | outcome [19]

CCCCc1ccc(Cl)cc1
inactive: outcome [1] | outcome [2] | Potency [3] | outcome [4] | outcome [5] | outcome [6] | outcome [7] | Potency [8] | Potency [9] | Potency [10] | outcome [11] | outcome [20] | Potency [12] | outcome [13] | Potency [14] | outcome [15] | outcome [16]

O=C(O)Cc1ccccc1Oc1ccc(Cl)cc1Cl
inactive: outcome [2] | Potency [3] | outcome [4] | outcome [5] | outcome [6] | outcome [7] | Potency [8] | Potency [9] | Potency [10] | outcome [11] | outcome [20] | Potency [12] | Potency [14] | outcome [15] | outcome [16] | outcome [19]

O=S(=O)(O)c1cc(I)c(O)c2ncccc12
inactive: outcome [1] | outcome [2] | Potency [3] | outcome [4] | outcome [5] | outcome [6] | outcome [7] | Potency [8] | Potency [9] | Potency [10] | outcome [11] | Potency [12] | outcome [13] | Potency [14] | outcome [15] | outcome [16] | outcome [19]

CC(C)(C)c1ccc(N)cc1
inactive: outcome [1] | outcome [2] | Potency [3] | outcome [4] | outcome [5] | outcome [6] | outcome [7] | Potency [8] | Potency [9] | Potency [10] | outcome [11] | outcome [20] | Potency [12] | Potency [14] | outcome [15] | outcome [16] | outcome [17] | Potency [18]
